PubChem BioAssay AID1159580 (chemical genetic matrix, 2015)
Screen size: about 5,500 compounds; about 2,000 (36%) were called active. Roughly 18% stayed inconclusive and do not appear here. Cut-off read from the data, not from the text of the source: active = normalized growth mostly below about 0.91 (no sharp cut-off); inconclusive = no clear call, values can overlap the other calls; inactive = mostly above about 0.92. The list shows a part of the results.

Assay: chemical genetic growth profiling, strain panel (AID 1159580);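 note: tested at 20 µM; growth read once vehicle control cultures reached saturation at 30 °C; 1 = growth at the plate median or of vehicle wells; lower values mean less growth of the strain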
Settings: S. cerevisiae deletion strains, growth OD
[1] = locus YHR030C, strain SLT2, active compounds read low
[2] = locus YHR079C, strain IRE1, active compounds read low
[3] = locus YJL095W, strain BCK1, active compounds read low
[4] = locus YJR066W, strain TOR1, active compounds read low
[5] = locus YLR113W, strain HOG1, active compounds read low
[6] = locus YNL183C, strain NPR1, active compounds read low
[7] = locus YOR231W, strain MKK1, active compounds read low
[8] = locus YPL256C, strain CLN2, active compounds read low

Measured: normalized growth

C=C[C@@]1(C)CC(=O)[C@@]2(O)[C@](C)(O1)[C@@H](O)[C@@H](O)C1C(C)(C)CC[C@H](O)[C@@]12C (stereo partly specified)
inactive: [1] 0.962 | [2] 0.971 | [3] 0.989 | [4] 0.957 | [5] 0.992 | [6] 0.995 | [7] 0.992 | [8] 0.976

O=C1OC(CN2CCOCC2)CN1/N=C\c1ccc([N+](=O)[O-])o1 (stereo unspecified)
inactive: [1] 0.93 | [2] 0.948 | [3] 0.952 | [4] 0.844 | [5] 1.03 | [6] 0.856 | [7] 0.931 | [8] 0.961
